We go through 35 compounds from PubChem BioAssay (Tox21).

Results filed as inconclusive are left out. A number with no mark means an inactive call. Calls come from the whole dose curve; as a rule, active = well fitted cell-killing curve with a large enough effect in the repeat runs; inconclusive = weak or mixed curves, or effect the other way; inactive = no such curve, though single readings can be large or run the other way.
% is set by controls: 0 for no effect and ±100 for the full control effect.
Note: nearly all actives have a fitted effect of over 50% in size.

One test is described as follows: qHTS assay to identify small molecule agonists of the vitamin D receptor (VDR) signaling pathway - cell viability counter screen (AID 743224). The note with it: VDR-bla HEK293T viability, CellTiter-Glo luminescence, 16 h; series mostly up to 62.6 µM; activity change, negative = cytotoxicity: at the top concentration. The essentials:
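VDR-bla cells were preincubated 4 h at 37C/5% CO2, then exposed to compounds for 16 h. After the 2 h room-temperature bla FRET read, CellTiter-Glo was added to the same wells and luminescence read after 30 min.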
For orientation: In qHTS, concentration-response curves come from the screen itself.
Consider `CC(=O)c1ccc2ccccc2c1`, for which the “activity change, negative = cytotoxicity” value was 0.0881%.
The same measure, in the same setting: the same measure for `O=[N+]([O-])c1cncn1CCN1CCOCC1`: -6.08%; for `CN(C)[C@@H]1C(=O)C(C(=O)NCN2CCCC2)=C(O)[C@@]2(O)C(=O)C3=C(O)c4c(O)cccc4[C@@](C)(O)C3C[C@@H]12` (some centres not stated): 5.35%.
Same read-out and setting: as for `C1CCC2(CCCCO2)OC1`, the figure is 7.39%; as for `CCOc1c(N2CCOCC2)cnn(C)c1=O`, 9.39%.
The same measure, in the same setting: as for `CC(CC=O)CC(C)(C)C` (configuration not stated), the figure is -9.56%; as for `CC1=CCC(O)(C(C)C)CC1` (configuration not stated), 22.6%.
Turning to `O=C(O)CNC(=O)c1ccccc1`, the “activity change, negative = cytotoxicity” value is -1.36%.
Same read-out and setting: the same measure for `Cc1ncc([C@@H](CCCCCCc2ccc3c(n2)NCCC3)CC(=O)O)cn1`: -7.21%.
Same read-out and setting: as for `[Ca+2]`, the figure is 4.15%; as for `Cc1cccc(C)c1NC(=O)CC12CCCN1CCC2`, -2.7%.
Still for that read-out and setting: the same measure for `CCN1C=CN(C)C1C` (configuration not stated): 2.66% [at 81.1 µM]; for `CC1CCC(CO)CC1` (configuration not stated): -0.115% [at 81.1 µM]; for `CCC(C)(CCCC(C)C)OC(C)=O` (configuration not stated): 1.24%.
On to `Nc1ccn([C@@H]2O[C@H](CO)[C@@H](O)C2O)c(=O)n1` (some centres not stated), for which the “activity change, negative = cytotoxicity” value was 8.36%.
The same measure, in the same setting: the same measure for `O=C1NC(=O)C2CC=CCC12` (configuration not stated): -0.718%; for `CC1(C)OC[C@@H](COC(=O)CCc2ccc(OC[C@@H](O)CNCCNC(=O)N3CCOCC3)cc2)O1`: -0.0136%; for `C[N+]1(C)[C@@H]2CC(OC(=O)[C@H](CO)c3ccccc3)C[C@H]1[C@@H]1O[C@@H]12` (some centres not stated): -1.48%.
Same read-out and setting: the same measure for `CC(C)c1ccc2ncccc2c1`: 8.44%.
On the same count and under the same terms, as for `COc1cc(C(=O)OC(COCCC(C)C)CN2CCOCC2)cc(OC)c1OC` (configuration not stated), the figure is 10.1%; as for `O=C(CO)[C@@H](O)[C@H](O)[C@@H](O)CO`, 12.6%; as for `CN(C)CCCCCCN(C)C`, 7.53% [at 81.1 µM].
On to `CCCC(=O)O[C@]1(C(=O)CC)CC[C@H]2[C@@H]3CCC4=CC(=O)CC[C@]4(C)[C@H]3[C@@H](O)C[C@@]21C`, for which the “activity change, negative = cytotoxicity” value is 1.77%.
The same measure, in the same setting: as for `C=C(C)C(=O)OCCOCCOCCOCCOC(=O)C(=C)C`, the figure is -0.363%.
Consider `CC12CCC(C(=O)C1=O)C2(C)C` (configuration not stated), for which the “activity change, negative = cytotoxicity” value was -6.06% [at 81.1 µM].
Same read-out and setting: as for `O=C(O)Cc1csc(-c2ccc(Cl)cc2)n1`, the figure is -0.0885%.
Same read-out and setting: the same measure for `Cc1c(N)c(=O)n(-c2ccccc2)n1C`: 9.6%.
On the same count and under the same terms, the same measure for `CCCCN(CCC(=O)OCC)C(C)=O`: 1.2%.
In the case of `CCOC(=O)c1ccccc1`, the “activity change, negative = cytotoxicity” value was 9.56%.
For `CCCOC(=O)CC`, the “activity change, negative = cytotoxicity” value is -1.22%.
Take `OCCc1ccccn1`: the “activity change, negative = cytotoxicity” value was 1.57%.
As to `CC/C=C\CCOC(C)OCC` (configuration not stated), the “activity change, negative = cytotoxicity” value is 17.3%.
On the same count and under the same terms, as for `CN(C)CCN(C)CCN(C)C`, the figure is -1.09%; as for `O=C(O)CNC(=O)c1ccc(CO)o1`, 9.39%; as for `CC(=O)N1C[C@H](O)C[C@H]1C(=O)O`, 12.4%.

The next test in a line: qHTS assay to identify small molecule antagonists of the vitamin D receptor (VDR) signaling pathway - cell viability counter screen (AID 743225). The note with it: VDR-bla HEK293T viability, CellTiter-Glo luminescence, 16 h; series mostly up to 61 µM; viability change, negative = cytotoxic: at the top concentration. The method in brief:
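Cytotoxicity toward the VDR-bla HEK 293T line was scored by ATP-based CellTiter-Glo luminescence, read in the wells already used for the beta-lactamase readout after 16 h compound treatment under 3 nM 1-alpha,25-dihydroxyvitamin D3 stimulation.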
For `CC(=O)c1ccc2ccccc2c1`, the “viability change, negative = cytotoxic” value is -0.615%.
Turning to `O=[N+]([O-])c1cncn1CCN1CCOCC1`, the “viability change, negative = cytotoxic” value is 4.52%.
Still for that read-out and setting: as for `CN(C)[C@@H]1C(=O)C(C(=O)NCN2CCCC2)=C(O)[C@@]2(O)C(=O)C3=C(O)c4c(O)cccc4[C@@](C)(O)C3C[C@@H]12` (some centres not stated), the figure is 0.178%; as for `C1CCC2(CCCCO2)OC1`, -7.92%; as for `CCOc1c(N2CCOCC2)cnn(C)c1=O`, 1.82%.
For `CC(CC=O)CC(C)(C)C` (configuration not stated), the “viability change, negative = cytotoxic” value is -28%.
Still for that read-out and setting: the same measure for `CC1=CCC(O)(C(C)C)CC1` (configuration not stated): 3.3%.
Still for that read-out and setting: the same measure for `O=C(O)CNC(=O)c1ccccc1`: -7.22%.
Same read-out and setting: the same measure for `Cc1ncc([C@@H](CCCCCCc2ccc3c(n2)NCCC3)CC(=O)O)cn1`: -5.93%; for `Cc1cccc(C)c1NC(=O)CC12CCCN1CCC2`: -1.81%.
Regarding `CCN1C=CN(C)C1C` (configuration not stated), the “viability change, negative = cytotoxic” value is -22.8% [at 78.8 µM].
The same measure, in the same setting: as for `CC1CCC(CO)CC1` (configuration not stated), the figure is 18.1% [at 78.8 µM]; as for `CCC(C)(CCCC(C)C)OC(C)=O` (configuration not stated), 2.72%.
Same read-out and setting: the same measure for `Nc1ccn([C@@H]2O[C@H](CO)[C@@H](O)C2O)c(=O)n1` (some centres not stated): 13.6%.
On the same count and under the same terms, as for `O=C1NC(=O)C2CC=CCC12` (configuration not stated), the figure is -19.4%; as for `CC1(C)OC[C@@H](COC(=O)CCc2ccc(OC[C@@H](O)CNCCNC(=O)N3CCOCC3)cc2)O1`, -0.0342%; as for `C[N+]1(C)[C@@H]2CC(OC(=O)[C@H](CO)c3ccccc3)C[C@H]1[C@@H]1O[C@@H]12` (some centres not stated), -0.871%.
